For one sequence, binding signal results are on record in article PMC7862700, “An all-to-all approach to the identification of sequence-specific readers for epigenetic DNA modifications on cytosine”.

What all share (assay): DAPPL (digital affinity profiling via proximity ligation, sequencing); 10 mM Tris-HCl pH 7.5, 50 mM NaCl, 1 mM DTT, 4% glycerol, room temperature, 30 min; GST-TFs on glutathione beads, 16-mer random dsDNA library, 0.1% formaldehyde crosslink after washing; high values mean tight binding
The target of one test is T1, FEV (Homo sapiens, UniProt Q99581 1-238).
T1 sequence: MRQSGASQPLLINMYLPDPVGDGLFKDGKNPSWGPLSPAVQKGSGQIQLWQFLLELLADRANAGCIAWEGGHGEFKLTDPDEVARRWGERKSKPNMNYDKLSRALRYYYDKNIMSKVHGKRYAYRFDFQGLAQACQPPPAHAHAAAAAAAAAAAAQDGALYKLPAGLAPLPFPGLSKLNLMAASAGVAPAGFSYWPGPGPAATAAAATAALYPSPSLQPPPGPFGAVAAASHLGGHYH
The conditions noted are these: protein: recombinant; tags: N-terminal GST; dsDNA, one strand shown. The essentials: (§1)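 Beads coated with glutathione captured GST-fused human transcription factors that had been expressed in yeast, and the factors were then given DNA barcodes and pooled with a tag-only sample. The pools were incubated with 200 nmole of a random double-stranded 16-mer DNA library in Tris/NaCl/DTT/glycerol buffer for 30 min at room temperature, washed, crosslinked with 0.1% formaldehyde and proximity-ligated with BsaI/T4 ligase at 37 °C for 1 h. PCR amplification and Illumina NextSeq500 sequencing came last. Binding signal is each hexamer's read frequency for a factor divided by its frequency for the tag-only sample.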

For a further test, the target named is ETV5 (Homo sapiens, UniProt P41161 1-510). Particulars: protein: recombinant; tags: N-terminal GST; dsDNA, one strand shown. An outline of the steps: as §1
Chain of ETV5 (P41161 whole entry): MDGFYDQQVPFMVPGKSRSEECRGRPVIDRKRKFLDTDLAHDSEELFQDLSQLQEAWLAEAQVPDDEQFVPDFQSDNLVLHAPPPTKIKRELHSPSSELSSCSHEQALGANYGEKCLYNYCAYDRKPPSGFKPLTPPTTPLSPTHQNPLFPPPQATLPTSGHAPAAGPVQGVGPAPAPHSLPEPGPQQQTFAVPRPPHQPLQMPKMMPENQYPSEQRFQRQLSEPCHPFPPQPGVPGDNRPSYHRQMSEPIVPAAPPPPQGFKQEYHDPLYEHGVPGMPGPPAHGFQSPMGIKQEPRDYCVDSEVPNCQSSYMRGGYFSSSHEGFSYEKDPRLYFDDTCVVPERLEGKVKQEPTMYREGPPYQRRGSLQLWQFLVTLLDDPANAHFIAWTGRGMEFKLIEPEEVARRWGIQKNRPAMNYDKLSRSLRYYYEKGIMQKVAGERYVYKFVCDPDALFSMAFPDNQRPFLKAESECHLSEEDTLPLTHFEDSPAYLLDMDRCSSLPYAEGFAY
The next test deals with HSF1 (Homo sapiens, UniProt Q00613 1-529). Particulars: protein: recombinant; tags: N-terminal GST; chain copies: 3; dsDNA, one strand shown. An outline of the steps:
as §1

A further test addresses T2, SPIC (Homo sapiens, UniProt Q8N5J4 1-248).
T2 sequence: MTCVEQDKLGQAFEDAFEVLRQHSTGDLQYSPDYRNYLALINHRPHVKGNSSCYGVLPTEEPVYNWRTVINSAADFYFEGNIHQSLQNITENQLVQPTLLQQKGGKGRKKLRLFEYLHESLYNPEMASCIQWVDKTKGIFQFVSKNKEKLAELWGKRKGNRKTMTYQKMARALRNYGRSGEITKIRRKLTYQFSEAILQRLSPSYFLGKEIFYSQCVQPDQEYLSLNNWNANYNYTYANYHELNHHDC
Particulars: protein: recombinant; tags: N-terminal GST; dsDNA, one strand shown. The essentials: as §1

In a further test the target is ELF4 (Homo sapiens, UniProt Q99607 1-663). The conditions noted are these: protein: recombinant; tags: N-terminal GST; dsDNA, one strand shown. An outline of the steps:
as §1

A further test has as its target T3, ELK4 (Homo sapiens, UniProt P28324-2 1-405).
T3 sequence: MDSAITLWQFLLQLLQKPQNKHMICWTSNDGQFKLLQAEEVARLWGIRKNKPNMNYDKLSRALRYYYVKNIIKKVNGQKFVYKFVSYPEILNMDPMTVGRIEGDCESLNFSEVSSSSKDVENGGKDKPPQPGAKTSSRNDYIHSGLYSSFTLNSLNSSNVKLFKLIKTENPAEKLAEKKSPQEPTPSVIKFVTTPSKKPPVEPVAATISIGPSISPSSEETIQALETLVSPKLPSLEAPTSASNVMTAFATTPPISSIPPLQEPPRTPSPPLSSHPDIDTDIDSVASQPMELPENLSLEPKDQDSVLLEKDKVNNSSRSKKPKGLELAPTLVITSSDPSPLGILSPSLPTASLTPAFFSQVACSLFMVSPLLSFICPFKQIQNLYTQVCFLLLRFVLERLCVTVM
The conditions noted are these: protein: recombinant; tags: N-terminal GST; dsDNA, one strand shown. An outline of the steps: as §1

A further test addresses T4, ETV2 (Homo sapiens, UniProt O00321 1-342).
T4 sequence: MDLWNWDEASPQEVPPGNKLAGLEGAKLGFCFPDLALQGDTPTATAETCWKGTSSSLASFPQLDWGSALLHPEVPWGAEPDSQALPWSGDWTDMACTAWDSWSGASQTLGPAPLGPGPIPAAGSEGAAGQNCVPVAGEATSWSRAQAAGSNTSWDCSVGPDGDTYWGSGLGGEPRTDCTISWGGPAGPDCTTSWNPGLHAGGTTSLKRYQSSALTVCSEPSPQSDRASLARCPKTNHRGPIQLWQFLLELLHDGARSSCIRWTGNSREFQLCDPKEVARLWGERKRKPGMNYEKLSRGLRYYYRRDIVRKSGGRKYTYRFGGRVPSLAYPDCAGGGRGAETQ
Particulars: protein: recombinant; tags: N-terminal GST; dsDNA, one strand shown. The essentials:
as §1

Another test addresses T5, ELF3 (Homo sapiens, UniProt P78545 1-371).
T5 sequence: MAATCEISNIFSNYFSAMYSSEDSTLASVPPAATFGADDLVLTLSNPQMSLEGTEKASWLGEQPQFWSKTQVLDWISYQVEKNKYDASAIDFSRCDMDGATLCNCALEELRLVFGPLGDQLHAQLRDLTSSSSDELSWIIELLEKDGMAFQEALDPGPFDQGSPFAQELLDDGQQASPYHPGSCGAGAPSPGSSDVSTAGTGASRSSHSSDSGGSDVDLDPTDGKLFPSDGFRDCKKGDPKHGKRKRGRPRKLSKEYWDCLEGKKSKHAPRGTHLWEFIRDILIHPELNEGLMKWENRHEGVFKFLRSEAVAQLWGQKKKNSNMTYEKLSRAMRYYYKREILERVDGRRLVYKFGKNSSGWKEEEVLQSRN
Particulars: protein: recombinant; tags: N-terminal GST; dsDNA, one strand shown. An outline of the steps:
as §1

Another test has as its target CRX (Homo sapiens, UniProt O43186 1-299). Particulars: protein: recombinant; tags: N-terminal GST; dsDNA, one strand shown. An outline of the steps: as §1
A further test addresses ETV1 (Homo sapiens, UniProt P50549 1-477). Particulars: protein: recombinant; tags: N-terminal GST; dsDNA, one strand shown. The essentials: as §1
For the next test, the target named is T6, ERF (Homo sapiens, UniProt P50548 1-548).
T6 sequence: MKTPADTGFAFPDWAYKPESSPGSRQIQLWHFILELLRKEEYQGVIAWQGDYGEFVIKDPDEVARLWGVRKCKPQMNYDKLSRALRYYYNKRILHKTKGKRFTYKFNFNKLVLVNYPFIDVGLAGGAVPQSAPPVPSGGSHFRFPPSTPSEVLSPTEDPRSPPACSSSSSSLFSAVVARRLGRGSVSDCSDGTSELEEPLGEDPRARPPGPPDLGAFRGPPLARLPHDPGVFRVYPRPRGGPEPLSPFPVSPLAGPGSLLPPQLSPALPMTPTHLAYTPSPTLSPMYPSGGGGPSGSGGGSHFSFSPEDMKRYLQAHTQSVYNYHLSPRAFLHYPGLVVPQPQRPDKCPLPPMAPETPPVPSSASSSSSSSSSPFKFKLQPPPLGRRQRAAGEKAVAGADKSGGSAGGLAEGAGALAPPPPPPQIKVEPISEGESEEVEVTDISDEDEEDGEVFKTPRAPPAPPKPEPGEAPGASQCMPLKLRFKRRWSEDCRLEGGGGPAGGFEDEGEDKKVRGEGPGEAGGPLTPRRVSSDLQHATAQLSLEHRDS
The conditions noted are these: protein: recombinant; tags: N-terminal GST; dsDNA, one strand shown. The essentials:
as §1

In the next test the target is T7, ETV3L (Homo sapiens, UniProt Q6ZN32 1-361).
T7 sequence: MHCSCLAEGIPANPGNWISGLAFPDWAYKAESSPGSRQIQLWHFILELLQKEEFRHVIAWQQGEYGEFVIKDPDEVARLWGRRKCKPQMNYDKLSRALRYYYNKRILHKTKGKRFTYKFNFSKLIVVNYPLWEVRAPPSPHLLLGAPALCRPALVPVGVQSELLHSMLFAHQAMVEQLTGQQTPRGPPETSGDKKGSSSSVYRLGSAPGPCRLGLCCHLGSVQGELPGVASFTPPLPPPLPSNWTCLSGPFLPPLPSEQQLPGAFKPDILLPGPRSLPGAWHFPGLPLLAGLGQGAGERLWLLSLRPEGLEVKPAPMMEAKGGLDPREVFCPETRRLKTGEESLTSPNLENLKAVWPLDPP
The conditions noted are these: protein: recombinant; tags: N-terminal GST; dsDNA, one strand shown. An outline of the steps: as §1

In a further test the target is T8, ETS2 (Homo sapiens, UniProt P15036 1-469).
T8 sequence: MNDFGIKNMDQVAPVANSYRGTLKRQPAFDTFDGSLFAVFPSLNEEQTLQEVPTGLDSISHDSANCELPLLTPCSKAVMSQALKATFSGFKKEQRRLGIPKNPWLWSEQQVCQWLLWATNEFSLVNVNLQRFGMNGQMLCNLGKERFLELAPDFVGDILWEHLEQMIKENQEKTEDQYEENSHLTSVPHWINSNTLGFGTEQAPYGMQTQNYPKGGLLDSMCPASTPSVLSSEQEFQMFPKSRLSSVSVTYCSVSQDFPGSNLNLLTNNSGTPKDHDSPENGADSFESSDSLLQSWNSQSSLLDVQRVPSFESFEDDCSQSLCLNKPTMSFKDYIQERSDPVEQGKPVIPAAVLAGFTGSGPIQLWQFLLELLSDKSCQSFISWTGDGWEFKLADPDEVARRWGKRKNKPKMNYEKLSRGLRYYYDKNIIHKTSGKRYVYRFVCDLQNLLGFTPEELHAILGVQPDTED
The conditions noted are these: protein: recombinant; tags: N-terminal GST; dsDNA, one strand shown. The essentials: as §1

The next test concerns the target T9, SPDEF (Homo sapiens, UniProt O95238 1-335).
T9 sequence: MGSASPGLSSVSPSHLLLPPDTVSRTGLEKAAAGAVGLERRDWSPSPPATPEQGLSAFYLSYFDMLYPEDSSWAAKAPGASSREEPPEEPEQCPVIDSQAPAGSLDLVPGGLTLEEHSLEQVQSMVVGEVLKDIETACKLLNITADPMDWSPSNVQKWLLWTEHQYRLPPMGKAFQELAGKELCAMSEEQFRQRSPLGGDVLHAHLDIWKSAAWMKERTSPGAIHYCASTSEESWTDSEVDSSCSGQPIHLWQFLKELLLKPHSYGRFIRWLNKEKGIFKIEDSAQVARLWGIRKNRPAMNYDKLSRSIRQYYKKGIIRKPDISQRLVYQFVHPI
Particulars: protein: recombinant; tags: N-terminal GST; dsDNA, one strand shown. An outline of the steps:
as §1

A further test has as its target T10, ETV7 (Homo sapiens, UniProt Q9Y603 1-341).
T10 sequence: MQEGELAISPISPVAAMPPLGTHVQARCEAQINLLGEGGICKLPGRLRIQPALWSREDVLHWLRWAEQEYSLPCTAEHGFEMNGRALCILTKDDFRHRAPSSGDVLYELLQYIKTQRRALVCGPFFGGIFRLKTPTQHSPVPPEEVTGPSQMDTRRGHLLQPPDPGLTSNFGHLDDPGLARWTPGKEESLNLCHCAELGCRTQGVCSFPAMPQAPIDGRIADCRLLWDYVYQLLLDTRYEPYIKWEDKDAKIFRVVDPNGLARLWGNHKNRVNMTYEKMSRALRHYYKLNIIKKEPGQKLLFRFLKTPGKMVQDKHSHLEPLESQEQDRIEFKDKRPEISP
The conditions noted are these: protein: recombinant; tags: N-terminal GST; dsDNA, one strand shown. The essentials:
as §1

For another test, the target named is T11, ELF5 (Homo sapiens, UniProt Q9UKW6-2 1-255).
T11 sequence: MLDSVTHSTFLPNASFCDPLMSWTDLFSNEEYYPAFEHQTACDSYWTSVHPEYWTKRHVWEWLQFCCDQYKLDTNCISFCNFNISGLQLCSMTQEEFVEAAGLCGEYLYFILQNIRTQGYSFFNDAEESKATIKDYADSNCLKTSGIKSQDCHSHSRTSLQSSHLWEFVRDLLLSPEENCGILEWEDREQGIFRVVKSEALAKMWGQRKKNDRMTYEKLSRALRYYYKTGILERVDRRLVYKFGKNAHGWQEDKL
The conditions noted are these: protein: recombinant; tags: N-terminal GST; dsDNA, one strand shown. An outline of the steps:
as §1

In another test the target is T12, ETV3 (Homo sapiens, UniProt P41162-2 1-143).
T12 sequence: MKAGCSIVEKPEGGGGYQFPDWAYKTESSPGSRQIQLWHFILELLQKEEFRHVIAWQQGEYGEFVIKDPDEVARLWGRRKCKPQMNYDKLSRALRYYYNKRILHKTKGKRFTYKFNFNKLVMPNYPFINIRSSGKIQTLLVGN
Particulars: protein: recombinant; tags: N-terminal GST; dsDNA, one strand shown. The essentials: as §1

The target in the next test is ETV6 (Homo sapiens, UniProt P41212 1-452). The conditions noted are these: protein: recombinant; tags: N-terminal GST; dsDNA, one strand shown. An outline of the steps: as §1
Chain of ETV6 (P41212 whole entry): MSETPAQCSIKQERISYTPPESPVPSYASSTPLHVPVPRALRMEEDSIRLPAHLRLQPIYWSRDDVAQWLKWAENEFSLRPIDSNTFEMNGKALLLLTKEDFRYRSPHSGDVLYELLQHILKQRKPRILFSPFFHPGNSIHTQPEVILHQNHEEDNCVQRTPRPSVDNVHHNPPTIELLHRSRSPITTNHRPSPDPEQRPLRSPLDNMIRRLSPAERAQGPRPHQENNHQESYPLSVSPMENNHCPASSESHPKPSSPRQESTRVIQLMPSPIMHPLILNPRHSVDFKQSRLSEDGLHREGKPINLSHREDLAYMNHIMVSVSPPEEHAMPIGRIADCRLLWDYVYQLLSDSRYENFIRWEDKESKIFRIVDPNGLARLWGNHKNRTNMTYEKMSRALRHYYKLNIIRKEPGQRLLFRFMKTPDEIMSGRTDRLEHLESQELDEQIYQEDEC

Chain of CRX (O43186 whole entry): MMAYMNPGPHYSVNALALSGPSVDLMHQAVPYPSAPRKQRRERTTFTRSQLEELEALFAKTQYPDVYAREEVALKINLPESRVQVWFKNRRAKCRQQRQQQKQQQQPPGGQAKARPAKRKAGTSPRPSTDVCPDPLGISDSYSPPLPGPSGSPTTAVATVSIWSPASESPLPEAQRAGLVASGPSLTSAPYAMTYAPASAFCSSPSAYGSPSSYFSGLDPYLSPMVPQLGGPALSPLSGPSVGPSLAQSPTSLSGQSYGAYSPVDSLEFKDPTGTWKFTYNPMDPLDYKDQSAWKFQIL
Chain of ETV1 (P50549 whole entry): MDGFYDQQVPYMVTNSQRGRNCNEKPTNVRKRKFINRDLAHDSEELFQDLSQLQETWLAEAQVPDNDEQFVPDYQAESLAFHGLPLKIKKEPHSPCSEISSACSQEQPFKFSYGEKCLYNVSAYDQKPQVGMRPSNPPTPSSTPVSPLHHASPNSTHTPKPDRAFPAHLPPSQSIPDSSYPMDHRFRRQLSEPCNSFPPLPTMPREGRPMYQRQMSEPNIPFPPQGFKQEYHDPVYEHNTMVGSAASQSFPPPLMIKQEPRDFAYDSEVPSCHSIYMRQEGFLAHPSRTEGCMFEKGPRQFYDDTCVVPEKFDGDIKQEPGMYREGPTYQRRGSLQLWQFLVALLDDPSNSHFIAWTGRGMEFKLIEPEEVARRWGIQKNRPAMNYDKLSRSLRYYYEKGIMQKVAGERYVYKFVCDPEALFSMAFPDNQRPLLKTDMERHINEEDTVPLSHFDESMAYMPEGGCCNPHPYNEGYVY
Chain of HSF1 (Q00613 whole entry): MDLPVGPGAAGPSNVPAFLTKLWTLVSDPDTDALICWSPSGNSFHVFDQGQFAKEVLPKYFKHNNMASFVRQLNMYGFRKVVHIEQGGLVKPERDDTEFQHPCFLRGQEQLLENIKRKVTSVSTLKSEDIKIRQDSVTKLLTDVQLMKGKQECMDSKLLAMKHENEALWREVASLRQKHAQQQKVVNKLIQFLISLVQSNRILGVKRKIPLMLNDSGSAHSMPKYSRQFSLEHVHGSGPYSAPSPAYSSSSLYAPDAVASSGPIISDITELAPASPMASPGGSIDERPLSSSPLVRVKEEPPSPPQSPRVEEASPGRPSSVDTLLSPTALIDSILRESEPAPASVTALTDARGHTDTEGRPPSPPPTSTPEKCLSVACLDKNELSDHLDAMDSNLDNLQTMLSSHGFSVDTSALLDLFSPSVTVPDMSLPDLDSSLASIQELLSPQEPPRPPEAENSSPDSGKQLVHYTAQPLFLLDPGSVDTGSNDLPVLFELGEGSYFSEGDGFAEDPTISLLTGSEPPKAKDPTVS
Chain of ELF4 (Q99607 whole entry): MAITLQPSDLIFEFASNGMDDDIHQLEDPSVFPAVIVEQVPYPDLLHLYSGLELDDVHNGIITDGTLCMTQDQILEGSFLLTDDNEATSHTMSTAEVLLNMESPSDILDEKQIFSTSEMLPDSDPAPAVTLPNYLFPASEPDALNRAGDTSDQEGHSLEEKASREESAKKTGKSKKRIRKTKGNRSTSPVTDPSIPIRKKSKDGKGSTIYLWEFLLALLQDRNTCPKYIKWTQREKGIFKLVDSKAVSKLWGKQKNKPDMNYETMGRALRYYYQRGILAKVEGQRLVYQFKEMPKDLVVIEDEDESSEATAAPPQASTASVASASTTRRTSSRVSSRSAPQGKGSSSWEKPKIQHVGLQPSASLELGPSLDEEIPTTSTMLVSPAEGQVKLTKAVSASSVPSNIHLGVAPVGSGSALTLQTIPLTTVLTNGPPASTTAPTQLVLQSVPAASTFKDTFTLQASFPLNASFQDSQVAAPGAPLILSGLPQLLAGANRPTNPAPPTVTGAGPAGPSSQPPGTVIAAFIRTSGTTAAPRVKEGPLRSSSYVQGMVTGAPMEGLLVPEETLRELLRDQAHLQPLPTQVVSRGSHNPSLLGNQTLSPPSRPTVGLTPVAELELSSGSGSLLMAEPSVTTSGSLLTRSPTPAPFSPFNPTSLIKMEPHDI

Take GATGCT: the binding signal was 1.23 fold enrichment (6-mer frequency, TF over GST control) with FEV; 1.29 fold enrichment (6-mer frequency, TF over GST control) with ETV5; 1.13 fold enrichment (6-mer frequency, TF over GST control) with HSF1; 1.35 fold enrichment (6-mer frequency, TF over GST control) with SPIC; 1.26 fold enrichment (6-mer frequency, TF over GST control) in the test with ELF4; 1.28 fold enrichment (6-mer frequency, TF over GST control) with ELK4. Moreover, the binding signal with ETV2 is 1.18 fold enrichment (6-mer frequency, TF over GST control); with ELF3 it was 1.3 fold enrichment (6-mer frequency, TF over GST control); with CRX it was 1.06 fold enrichment (6-mer frequency, TF over GST control); with ETV1 it was 1.27 fold enrichment (6-mer frequency, TF over GST control); with ERF it was 1.3 fold enrichment (6-mer frequency, TF over GST control); with ETV3L, 1.28 fold enrichment (6-mer frequency, TF over GST control). The binding signal with ETS2 was 1.25 fold enrichment (6-mer frequency, TF over GST control); with SPDEF, 1.2 fold enrichment (6-mer frequency, TF over GST control); in the test with ETV7, 1.29 fold enrichment (6-mer frequency, TF over GST control); with ELF5, 1.21 fold enrichment (6-mer frequency, TF over GST control); in the test with ETV3 it was 1.29 fold enrichment (6-mer frequency, TF over GST control); with ETV6 it was 1.16 fold enrichment (6-mer frequency, TF over GST control).
